These results are taken from PubChem BioAssay AID2685 (National Center for Advancing Translational Sciences (NCATS), 2010).

Hit rate of the full screen: of about 320,000 compounds, about 2,100 (0.66%) were called active. About 53% were inconclusive and are not listed. Calls follow the shape of the dose curve; as a rule, active = well fitted inhibition curve with a large enough effect in the signal ratio, with a control signal flat (not every such curve was filed as active); inconclusive = small, poorly fitted or top-dose-only effect, or effect the other way, or a change in a side signal; inactive = flat fitted curve, though single readings scatter; the % refers to the signal ratio. What follows is part of a selection rich in actives, with near analogues and random picks from the rest.
Potency is read from the fitted curve at half-maximal effect.

A short description of the test: qHTS Assay for Lipid Storage Modulators in Drosophila S3 Cells.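 As to cell number change: cells counted by Cell Tracker Red CMTPX staining in the red channel.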 As to lipid storage change, negative = inhibition: % is scaled to controls: 0 for no effect and ±100 for the full control effect. Particulars: BODIPY lipid droplet fluorescence, 18-24 h, cells fed with added oleic acid; cell number change: measured here: cell count max response; series mostly up to 46.1 µM; lipid storage change, negative = inhibition: at the top concentration. A digest of the protocol:
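Drosophila S3 cells got compounds at several concentrations plus oleic acid (400 uM solution). Laser-scanning cytometry with 488 nm excitation read lipid droplets at 500-530 nm and cells at 575-640 nm. Percent activity was relative to 20 uM Triacsin C.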
For `FC(F)(F)c1cccc(NC(=S)NC2CCCC2)c1`, the Potency was 18.4 µM (active) and the cell number change was -29.3%. With `CC(C)CC(NC(=O)c1ccccc1)C(=O)OCC(=O)Nc1ccc(Br)cn1` (stereo not drawn), the compound was called inactive. As to `Cc1cccc(OCCC(=O)NNC(=O)c2ccoc2C)c1`, the “lipid storage change, negative = inhibition” value is 5.46% (inactive) and the cell number change was -9.1%. As to `CCOC(=O)N1CCN(C(=O)CCc2cc(OC)c(OC)c(OC)c2)CC1`, the “lipid storage change, negative = inhibition” value is 19.9% (inactive) and the cell number change is 18.4%. On to `NC(=NCCc1ccccc1)NS(=O)(=O)c1ccccc1`, for which the “lipid storage change, negative = inhibition” value was 5.72% (inactive) and the cell number change was 16.5%.

`Cc1ccc(-c2nc(C)sc2CC(=O)Nc2cccc(C)c2C)cc1`: the “lipid storage change, negative = inhibition” value was 0.0243% (inactive) and the cell number change worked out at 6.08%. Consider `COc1cc(C(=O)O)ccc1OCC(=O)N1CCOCC1`, for which the “lipid storage change, negative = inhibition” value is -14.9% (inactive) and the cell number change was -12%. For `Cc1cccc(-n2ncc3c2CCCC3NC(=O)CN2CCCC2=O)c1C` (stereo not drawn), the “lipid storage change, negative = inhibition” value is 6.5% (inactive) and the cell number change amounted to -2.49%. Consider `COc1cc2c(cc1NC(=O)c1cccnc1)CCCC2`, for which the “lipid storage change, negative = inhibition” value is 13.4% (inactive) and the cell number change was found to be -6.97%. Take `O=[N+]([O-])c1cccc(CN(CCO)Cc2ccccc2)c1`: the Potency was 13 µM (active) and the cell number change is -9.58%. With `CCCCCCCCCCCCS[C@H]1CS(=O)(=O)C[C@@H]1O`, the outcome was inactive and the cell number change is -8.76%. In the case of `COc1ccc(/C=N/NC(=O)c2ccncc2)cc1CSc1nc2ccccc2s1`, the “lipid storage change, negative = inhibition” value is 17.8% (inactive) and the cell number change turned out to be 1.7%. As to `Cc1cc(Oc2nnnn2-c2ccccc2)ccc1Cl`, the “lipid storage change, negative = inhibition” value is -2.18% (inactive).

Turning to `Cc1cc(NC(=O)CSc2nnc(-c3ccco3)n2C)no1`, the “lipid storage change, negative = inhibition” value is 5.6% (inactive) and the cell number change was 17.5%.

Take `Nc1ccc(C(=O)OCCCc2nc3ccccc3[nH]2)cc1`: the “lipid storage change, negative = inhibition” value is 5.83% (inactive) and the cell number change is 0.404%. Take `CCOC(=O)c1c(NC(=O)C2CC=CCC2C(=O)O)sc(C)c1CC` (stereo not drawn): the “lipid storage change, negative = inhibition” value was 2.17% (inactive) and the cell number change was 12.8%.

With `CC1=CC(=Nc2c(C)n(C)n(-c3ccccc3)c2=O)C=CC1=O`, the “lipid storage change, negative = inhibition” value was -9.72% (inactive) and the cell number change is 4.9%. For the compound `Cc1cc(C(F)(F)F)c2c(N)c(C(=O)NC3CC3)sc2n1`, the Potency was 17.8 µM (active) and the cell number change is -6.29%. With `FC(F)(F)c1cc(C(F)(F)F)c2ccc(N3CCOCC3)nc2n1`, the “lipid storage change, negative = inhibition” value is 1.42% (inactive) and the cell number change was 4.12%. `O=C(Nc1ccccc1NC(=O)c1ccco1)c1ccco1`: the “lipid storage change, negative = inhibition” value was 5.64% (inactive) and the cell number change worked out at -11%.

`O=C(Nc1cccc(F)c1)NC1CCCCCCC1`: the Potency is 14.6 µM (active) and the cell number change is 14.2%.

As for `CCCCN1C2CCCC1CC(NC(=O)c1cccc(Cl)c1)C2` (stereo not drawn), the “lipid storage change, negative = inhibition” value was -8.27% (inactive) and the cell number change was found to be -7.62%. For `O=C(NC12CC3CC(CC(C3)C1)C2)c1cnccn1`, the “lipid storage change, negative = inhibition” value was -13.2% (inactive) and the cell number change is 3.24%. Regarding `Cc1ccc(CCN=c2c([N+](=O)[O-])nn(-c3ccccc3)n2O)cc1`, the compound was classed as inactive.

In the case of `O=C(NCCO)C(=O)NCC1OCCCN1S(=O)(=O)c1cc(F)ccc1F` (stereo not drawn), the “lipid storage change, negative = inhibition” value was 27.4% (inactive) and the cell number change was found to be 0.587%. Take `O=C(Nc1ccc2oc(-c3cccnc3)nc2c1)c1ccc([N+](=O)[O-])o1`: the Potency was 3.66 µM (active) and the cell number change is -27.4%. As to `Cn1cc([N+](=O)[O-])c(C(=O)Nc2ccc(Br)cn2)n1`, the “lipid storage change, negative = inhibition” value was 1.79% (inactive). Regarding `CCOC(=O)C1=C(C)NC(=O)NC1c1ccc(OC(C)C(=O)O)c(OC)c1` (stereo not drawn), the “lipid storage change, negative = inhibition” value was -12.9% (inactive) and the cell number change amounted to 0.405%.

On to `CC12CN3CC(C)(CN(C1)C3c1ccc(F)cc1)C2` (stereo not drawn), for which the Potency was 0.731 µM (active) and the cell number change came to -6.72%.

In the case of `CC(=O)c1ccc(NC(=O)CSc2nnc(C3CC3)n2C)cc1`, the Potency was 1.84 µM (active) and the cell number change stood at 24.2%.

As to `NC(=O)C1CCCN(Cc2ccc3ccccc3c2)C1` (stereo not drawn), the compound was called inactive and the cell number change came out at 10.8%. For `NC(=O)CNC(=O)c1cccc(Cl)c1`, the “lipid storage change, negative = inhibition” value is -15.1% (inactive) and the cell number change was found to be 1.9%. For the compound `Oc1ccccc1C1=NN(c2ccccc2)C(c2ccccc2)C1` (stereo not drawn), the Potency was 1.64 µM (active) and the cell number change amounted to 0.901%.

As to `CCC(C(=O)NC1CCCCC1)N(Cc1cccs1)C(=O)c1snc(C(N)=O)c1N` (stereo not drawn), the “lipid storage change, negative = inhibition” value was 23.1% (inactive). As for `COc1ccc(NC(=O)COC(=O)Cc2cccs2)cc1OC`, the “lipid storage change, negative = inhibition” value was 24.7% (inactive) and the cell number change is -0.769%. Regarding `CCOC(=O)C1CCCCN1Cc1cccc(Oc2ccccc2)c1` (stereo not drawn), the result was inactive and the cell number change turned out to be -1.04%. Turning to `COc1nc(N/N=C/c2ccc(-c3cccc([N+](=O)[O-])c3)o2)nc(N2CCOCC2)n1`, the “lipid storage change, negative = inhibition” value is 7.42% (inactive) and the cell number change was -9.45%. Regarding `CCn1c2ccccc2c2cc(NC(=O)CN(C)CC(=O)Nc3ccc(N4CCOCC4)cc3)ccc21`, the cell number change was -4.9% and the lipid storage change, negative = inhibition was -0.511% [at 9.22 µM] (inactive). `Cc1cc(NC(=O)CSc2ccc(F)cc2)no1`: the outcome was inactive. With `COc1ccccc1NC(=O)C1CCCN(S(=O)(=O)c2ccccc2)C1` (stereo not drawn), the Potency is 5.8 µM (active) and the cell number change was found to be -11%. As for `CN(C)c1nc(NCc2ccccc2)nc(N/N=C/c2ccc(Br)cc2)n1`, the “lipid storage change, negative = inhibition” value was -0.957% (inactive) and the cell number change came to -3.42%. Consider `COc1ccc(NC(=O)Cc2ccccc2)cc1`, for which the outcome was inactive and the cell number change is -1.56%. In the case of `O=C(c1ccco1)N1CCN(C(=O)C2CC2)CC1`, the “lipid storage change, negative = inhibition” value was -0.297% (inactive) and the cell number change was 3.46%.

In the case of `CCOc1ccccc1OCCCC(=O)N1CCN(S(=O)(=O)c2ccc(C)cc2)CC1`, the outcome was inactive and the cell number change is -13.5%.

Regarding `CCCCCC(=O)Nc1cc(N(C)C)nc2ccccc12`, the result was inactive and the cell number change worked out at 6.14%. As for `CC(C)c1nc2ccc(C(=O)O)cc2[nH]1`, the Potency was 23.1 µM (active) and the cell number change is -0.0603%. As for `COc1cccc(NC(=O)C(Cc2ccccc2)n2cccc2)c1` (stereo not drawn), the “lipid storage change, negative = inhibition” value was 15% (inactive) and the cell number change is 23.9%.
